Assay results published in PubChem BioAssay AID1619 (SRMLSC, 2009).
Hit rate of the full screen: of about 220,000 compounds, about 830 (0.38%) were called active.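 How the source made its calls: active means compound inhibiting the enzyme by more than half at any dose during confirmatory dose-response retesting; inconclusive means strong single-dose inhibitors picked by rank but not retested; inactive means the rest.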 These entries were drawn from the full list. Results with a measured potency or affinity are listed apart.

Biological target: Leucine aminopeptidase (Plasmodium falciparum (isolate 3D7)) (UniProt Q8IL11)
Test: P. falciparum M17LAP inhibitors, primary screen, biochemical, fluorogenic H-Leu-NHMec substrate, 1536-well (AID 1619);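 further: plate controls were full reaction with DMSO carrier for no effect and no enzyme background for full effect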
Settings: recombinant M17LAP, H-Leu-NHMec fluorogenic kinetic assay; at 30 µM; hits give high values

Sequence of Leucine aminopeptidase (Plasmodium falciparum (isolate 3D7)) (Q8IL11 whole entry, looked up): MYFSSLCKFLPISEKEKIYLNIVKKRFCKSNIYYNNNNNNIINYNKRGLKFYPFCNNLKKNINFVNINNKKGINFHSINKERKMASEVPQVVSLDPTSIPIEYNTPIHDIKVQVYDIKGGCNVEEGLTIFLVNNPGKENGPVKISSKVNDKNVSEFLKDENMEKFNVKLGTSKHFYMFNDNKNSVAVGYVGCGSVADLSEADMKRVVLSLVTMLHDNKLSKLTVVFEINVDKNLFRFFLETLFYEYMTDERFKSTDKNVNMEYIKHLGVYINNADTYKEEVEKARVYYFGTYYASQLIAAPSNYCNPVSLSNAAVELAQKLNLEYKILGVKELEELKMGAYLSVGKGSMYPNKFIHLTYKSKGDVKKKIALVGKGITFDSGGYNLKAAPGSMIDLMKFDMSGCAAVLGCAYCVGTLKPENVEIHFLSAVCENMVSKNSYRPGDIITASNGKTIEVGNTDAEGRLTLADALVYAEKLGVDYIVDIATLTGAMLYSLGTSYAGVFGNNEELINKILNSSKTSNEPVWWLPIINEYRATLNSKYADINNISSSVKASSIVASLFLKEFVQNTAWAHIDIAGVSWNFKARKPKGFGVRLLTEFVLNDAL

inhibition, inactive:
COc1cc(NC(=O)Cc2cccs2)c(C(=O)O)cc1OC 4.5%, Cc1c(Cl)cccc1NC(CC(=O)c1ccccc1)C(=O)O (stereo not drawn) 49.4%, O=C(CC(Nc1ccccc1Cl)C(=O)O)c1ccccc1 (stereo not drawn) 19.8%, O=C(CCCN1C(=O)c2ccccc2C1=O)Nc1nncs1 0.65%, Oc1ccc(-c2nc(-c3ccc(O)c(O)c3)cs2)cc1 25.6%, COc1cc(-c2csc(C)n2)ccc1O -9.57%, Cc1cc(Cl)cc(Cl)c1OCCCCN(C)C 1.1%, COc1ccc(/C=C/C(=O)Nc2cc(=O)n(C)c(=O)n2C)cc1 50.5%, Cn1c(NC(=O)/C=C/c2ccccc2)cc(=O)n(C)c1=O 9.82%, CCCCC(CC)CNC(=O)/C=C/c1ccc(F)cc1 (stereo not drawn) 9.03%, COc1ccc(S(=O)(=O)Nc2ccc3c(c2)OCCO3)cc1Cl -0.34%, Cc1cc(SCC2=NNC(=O)C2)c(Cl)cc1Cl 3.5%, O=C1CC(CSc2ccc(Cl)cc2)=NN1 7.98%, O=C(O)COc1ccc(Cl)cc1CO 20%, CCOC(=O)C1=C(C)N(C)C(C)=C(C(=O)OCC)C1c1ccc(C(=O)OC)cc1 3.78%, CC(C)NC(=O)NC(=O)COc1c(F)c(F)cc(F)c1F -8.9%, CCc1ccc(NC(=S)Nc2ccc3cn[nH]c3c2)cc1 11.2%, CCNC(=S)Nc1ccc2cn[nH]c2c1 14.6%, CC(c1ccon1)N(C)Cc1cn(C)nc1-c1cccc(Cl)c1 (stereo not drawn) -1.33%, CN(C)c1ccc(/C=C2\CCC/C(=C\c3ccccc3)C2=O)cc1 5.08%, O=C1/C(=C/c2ccncc2)CCC/C1=C\c1ccncc1 -3.28%, COc1ccc(CC(=O)Nc2cc(S(=O)(=O)N3CCOCC3)ccc2N2CCOCC2)cc1 2.63%, COC(=O)c1cccc(NC(=O)Nc2ccc(Cl)cc2)c1 2.56%, CC(=O)Nc1ccc(CC(=O)O)cc1 -5.89%, O=C(Nc1ccc(OC(F)(F)F)cc1)Nc1cccc([N+](=O)[O-])c1 2.58%, COc1ccc(NC(=O)Nc2ccc(CC(=O)O)cc2)cc1 2.73%, O=C(Nc1cccc([N+](=O)[O-])c1)Nc1cccc([N+](=O)[O-])c1 -0.88%, O=C(Nc1ccccc1)Nc1cccc(Cl)c1 15.7%, O=C(Nc1cccc(Cl)c1)Nc1cccc(Cl)c1 1.69%, O=C(Nc1cccc(Cl)c1)Nc1cccc(C(=O)O)c1 -7.66%, O=C(COc1ccc(S(=O)(=O)N2CCCCC2)cc1)NC1CCCCC1 0.02%, O=C(NC(Cc1ccccc1)C(=O)O)/C(=C\c1ccccc1F)NC(=O)c1ccccc1 (stereo not drawn) 32.3%, O=C(NCc1ccco1)c1ccc(F)c(S(=O)(=O)N2CCCCC2)c1 8.34%, C#CCOc1nc(OCC#C)nc(OCC#C)n1 -14.6%, CC(C)(C)[C@@H]1C=C(C(=O)N2CCOCC2)O[C@H](OCc2ccc(CO)cc2)C1 0.65%, COc1ccccc1CNC(=O)COC(=O)Cc1c(F)cccc1Cl -4.41%, CC(C)C(=O)Nc1ccc(NC(=S)NC(=O)c2cc3ccccc3o2)cc1 -4.08%, COc1ccc(OC)c(NC(=S)N(CCc2c(C)[nH]c3ccc(C)cc23)Cc2cccs2)c1 3.79%, Cc1csc(NC(=O)c2cc(=O)[nH]c3ccc(S(=O)(=O)N4CCOCC4)cc23)n1 -22.8%, COc1ccc(/C=N/NC(=O)CSCC(=O)Nc2ccccc2)cc1 -7.59%, O=C(CSc1nc2ccccc2o1)N/N=C/c1ccccc1 17.4%, COc1ccc(/C=N/NC(=O)CC(=O)N/N=C/c2ccc(OC)cc2)cc1 14.7%, CSc1nc(C)cc(SCC(=O)N/N=C/c2ccccc2)n1 -5.92%, Cc1cc(C(=O)Nc2ccccc2N2CCOCC2)ccc1[N+](=O)[O-] 8.21%, O=C(c1ccc(CN2CCOCC2)cc1)N1CCN(c2ccccc2)CC1 3.18%, Cc1ccc(C)c(NC(=O)c2ccc(S(=O)(=O)C(F)F)cc2)c1 -0.05%, COc1ccccc1N1CCN(C(=O)c2cc(C(C)(C)C)oc2C)CC1 13.9%, O=C1OCCC1Sc1nc2ccccc2c(=O)n1-c1ccc(F)cc1 (stereo not drawn) -2.24%, CCC1=Nc2cc(C(=O)O)ccc2Sc2ccc(Cl)cc21 7.99%, CCOc1ccccc1Nc1nnc(SCC(=O)Nc2cc(C)on2)s1 -0.81%, Cc1ccc(C(=O)NC(Cc2c[nH]c3ccccc23)C(=O)O)cc1 (stereo not drawn) 17.6%, CCOc1ccccc1Nc1nnc(SCC(=O)Nc2ccc3[nH]c(=O)[nH]c3c2)s1 -4.13%, Cc1ccc(C)c(OCC(=O)NC(Cc2c[nH]c3ccccc23)C(=O)O)c1 (stereo not drawn) -8.94%, CC(C)C(=O)Nc1nc2c(c(=O)[nH]1)CCCC2 3.8%, CCc1n[n+](CC(=O)c2ccccc2)c(N)s1 -0.05%, COc1ccc(-c2[nH]ncc2/C=C(/C#N)C(=O)NC2CCCCCC2)cc1 -2.26%, COc1ccc(-c2[nH]ncc2/C=C(/C#N)C(=O)NC2CCCCC2)cc1 0.03%, O=C(c1cc(-c2ccccc2)on1)N1CCN(Cc2ccc3c(c2)OCO3)CC1 -6.81%, Cc1ccccc1NC(=O)CSc1ccsc1[N+](=O)[O-] 8.37%, CCc1ccccc1NC(=O)CSc1ccsc1[N+](=O)[O-] 6.13%, Cc1cccc(C(=O)N2CCCCCC2)c1[N+](=O)[O-] -0.16%, CCN1CCN(CC(O)COCc2ccccc2)CC1 (stereo not drawn) 8.64%, CCCN(C(=O)/C=C/c1ccco1)c1c(N)n(Cc2ccccc2)c(=O)[nH]c1=O 12.1%
